PubChem BioAssay (NCATS)
Values without a mark were called inactive. Results filed as inconclusive are left out. The source made the active and inactive calls. Unless noted, calls come from the whole dose curve; as a rule, active = well fitted curve in either direction with a large enough effect (not every such curve was filed as active); inconclusive = small, poorly fitted or top-dose-only effect, or another doubt; inactive = flat fitted curve, though single readings scatter.

Legend:
[1] = molecular target: Lysosomal acid glucosylceramidase (Homo sapiens) (UniProt P04062); assay: Glucocerebrosidase-p2 (AID 348; in the data active = potency below about 10 µM; note: potency is the fitted concentration of half-maximal effect); settings: purified GBA, blue fluorogenic substrate, 40 min
Method in brief: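 Normal human glucocerebrosidase (0.2 nM) with blue fluorogenic substrate (80 uM final) in citrate/phosphate pH 5.9 with 10mM sodium taurocholate, 0.01% tween-20; 40 min RT, NaOH/glycine stop; fluorescence Ex 365/Em 440; AC50 from a titration from 0.6 nM upwards.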

[2] = AP1 Signaling Pathway (AID 357); settings: ME-180 AP-1-bla reporter, EGF-induced, beta-lactamase ratio, 5 h; at 7.69 µM (top of the series) unless noted;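 note: ME-180 reporter cells stimulated with EGF at its EC50 level; % is set by controls: 0 for no effect and ±100 for the full control effect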
Method in brief: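 First, ME-180 AP-1-bla cells were cultured overnight at 37 °C in low-serum Opti-MEM. Next, titrated compounds with EC50 EGF were incubated 5 hours. Finally, CCF4 was added for 2.5 hours and the 460/530 nm ratio recorded.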

[3] = molecular target: Cytochrome P450 1A2 (Homo sapiens) (UniProt P05177); assay: p450-cyp1a2 (AID 410; calls by dose curve; note: potency is the fitted concentration of half-maximal effect;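 for activity change, negative = inhibition: -100% = full effect of reference inhibitor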); settings: recombinant CYP1A2, luciferin-ME demethylation, luminescence; series mostly up to 11.4 µM
Method in brief: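 20nM CYP1A2, 100uM Luciferin-ME (=Km), 100mM KPO4; cpd 10 min RT; +NADPH regen, 60 min RT; stop/detect 20 min; luminescence. Normalized to furafylline 57 uM = full inhibition.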

[4] = NFAT Signaling Pathway (AID 444); settings: Jurkat NFAT-bla M1, carbachol, beta-lactamase ratio, 5 h; at 7.69 µM (top of the series) unless noted;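 note: carbachol stimulus at about its EC50 of 1 µM final; % is set by controls: 0 for no effect and ±100 for the full control effect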
Method in brief: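 Read-out: CCF4 FRET ratio (460 nm/530 nm) after 1 h RT dye loading, used for %activity and AC50 from titration series. Cells: Jurkat NFAT-β-lactamase/M1 line, treated with compound plus 1 uM carbachol for 5 h, 37 °C.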

[5] = Stat Signaling Pathway (AID 446); settings: ME-180 (cervical carcinoma) SIE beta-lactamase reporter, IL-6 stimulated, 5 h; at 7.69 µM (top of the series) unless noted;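 note: ME-180 cervical cancer cells given 40 pM IL-6 alongside compound; SIE-controlled beta-lactamase reporter measured as 460/530 nm FRET emission ratio; % is set by controls: 0 for no effect and ±100 for the full control effect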
Method in brief: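 Overnight-plated ME-180 cells bearing a STAT Inducible Element beta-lactamase reporter; 5 h co-exposure to compound and 40 pM IL-6; values normalized to 300 pM IL-6 and 125 nM JAK inhibitor controls.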

[6] = molecular target: Glucocorticoid receptor (Homo sapiens) (UniProt P04150); assay: GR-GFP Redistribution (AID 450;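 active = compounds whose dose series gives a full or clear partial fitted curve of increased nuclear translocation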; note: potency is the fitted concentration of half-maximal effect); settings: U2OS GR-GFP nuclear translocation, laser cytometry, 2 h
[7] = molecular target: Glucocorticoid receptor (Homo sapiens) (UniProt P04150); assay: GR-EFC Redistribution (AID 451; calls by dose curve; note: potency is the fitted concentration of half-maximal effect); settings: CHO-K1 GR-EFC translocation, beta-gal luminescence, 2 h
Method in brief: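 Translocation of GR-ED fusion to nuclear EA restores b-gal, read by luminescence after 1 h room-temperature detection. Engineered CHO-K1 biosensor cells, 1,000/well, exposed 2 h at 37 C to titrations up to 46 uM final.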

[8] = molecular target: Mitogen-activated protein kinase 10 (Mus musculus) (UniProt Q61831); assay: JNK3 AlphaScreen Assay (AID 530); settings: JNK3 lysate, c-Jun phosphorylation; series mostly up to 11.4 µM;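 note: kinase came from lysate of stimulated human HepG2 cells; signal reports phosphorylation of biotinylated GST-cJun 1-79 at Ser73 with 10 µM ATP; % is set by controls: 0 for no effect and ±100 for the full control effect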
Method in brief: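 Kinase buffer: 20 mM Tris-HCl pH 7.6, 10 mM MgCl2, 1 mM DTT, 0.1 mM Na3VO4, 0.01% Tween-20; ATP 10 uM. Substrate biotin-GST-cJun(1-79), enzyme from activated HepG2 lysates. Detection by Ser73 phospho-antibody AlphaScreen.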

[9] = molecular target: 3',5'-cyclic-AMP phosphodiesterase 4B (Homo sapiens) (UniProt Q07343); assay: qHTS Assay for Inhibitors of PDE-IV (AID 607; active = well fitted activation curve with a large enough effect in the main read-out, with a control signal flat, not every such curve was filed as active; note: % of control where 0% means no effect); settings: HEK293 ACTOne CNG channel cells, membrane potential fluorescence; series mostly up to 22.9 µM
Method in brief: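 Live HEK293 cells with a modified cyclic nucleotide-gated (CNG) channel report intracellular cAMP via membrane-potential dye fluorescence (ex 535/em 590 nm). Endogenous PDE-IV was targeted. Compounds were tested at up to 22.9 uM final; RO 20-1724 100 uM served as control.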

Chain of Lysosomal acid glucosylceramidase (Homo sapiens) (P04062 whole entry, looked up): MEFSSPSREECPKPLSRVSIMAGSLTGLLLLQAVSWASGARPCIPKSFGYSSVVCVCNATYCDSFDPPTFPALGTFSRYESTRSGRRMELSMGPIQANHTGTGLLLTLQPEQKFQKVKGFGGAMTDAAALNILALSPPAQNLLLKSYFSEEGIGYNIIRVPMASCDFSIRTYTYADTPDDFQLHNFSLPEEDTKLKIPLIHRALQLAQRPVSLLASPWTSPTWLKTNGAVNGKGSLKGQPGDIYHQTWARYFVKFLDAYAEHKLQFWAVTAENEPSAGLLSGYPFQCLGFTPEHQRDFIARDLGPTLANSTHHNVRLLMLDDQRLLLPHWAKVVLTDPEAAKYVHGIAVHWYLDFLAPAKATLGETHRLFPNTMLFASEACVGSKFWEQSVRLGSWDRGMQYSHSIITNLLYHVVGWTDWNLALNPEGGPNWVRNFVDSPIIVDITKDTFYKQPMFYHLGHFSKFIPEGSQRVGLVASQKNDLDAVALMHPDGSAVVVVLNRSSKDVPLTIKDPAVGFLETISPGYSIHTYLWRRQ
Chain of Glucocorticoid receptor (Homo sapiens) (P04150 whole entry, looked up, the tested form may be a part): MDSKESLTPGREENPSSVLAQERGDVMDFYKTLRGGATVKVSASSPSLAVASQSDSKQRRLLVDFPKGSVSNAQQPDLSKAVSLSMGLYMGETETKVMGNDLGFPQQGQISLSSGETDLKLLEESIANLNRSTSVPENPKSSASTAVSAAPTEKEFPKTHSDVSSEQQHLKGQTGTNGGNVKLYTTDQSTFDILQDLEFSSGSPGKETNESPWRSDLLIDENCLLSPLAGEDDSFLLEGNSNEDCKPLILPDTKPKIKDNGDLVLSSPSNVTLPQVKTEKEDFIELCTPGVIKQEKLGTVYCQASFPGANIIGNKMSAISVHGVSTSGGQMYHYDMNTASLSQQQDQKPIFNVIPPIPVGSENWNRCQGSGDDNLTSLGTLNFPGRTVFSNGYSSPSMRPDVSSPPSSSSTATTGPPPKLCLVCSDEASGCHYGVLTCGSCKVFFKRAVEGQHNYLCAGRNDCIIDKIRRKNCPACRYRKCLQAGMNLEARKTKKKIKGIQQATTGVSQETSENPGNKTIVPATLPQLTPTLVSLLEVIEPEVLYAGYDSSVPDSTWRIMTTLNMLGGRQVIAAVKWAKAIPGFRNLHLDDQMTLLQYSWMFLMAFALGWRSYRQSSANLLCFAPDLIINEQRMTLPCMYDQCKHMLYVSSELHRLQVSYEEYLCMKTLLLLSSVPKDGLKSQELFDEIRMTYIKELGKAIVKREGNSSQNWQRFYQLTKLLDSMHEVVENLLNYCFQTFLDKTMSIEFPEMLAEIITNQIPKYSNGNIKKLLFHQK
Chain of Cytochrome P450 1A2 (Homo sapiens) (P05177 whole entry, looked up): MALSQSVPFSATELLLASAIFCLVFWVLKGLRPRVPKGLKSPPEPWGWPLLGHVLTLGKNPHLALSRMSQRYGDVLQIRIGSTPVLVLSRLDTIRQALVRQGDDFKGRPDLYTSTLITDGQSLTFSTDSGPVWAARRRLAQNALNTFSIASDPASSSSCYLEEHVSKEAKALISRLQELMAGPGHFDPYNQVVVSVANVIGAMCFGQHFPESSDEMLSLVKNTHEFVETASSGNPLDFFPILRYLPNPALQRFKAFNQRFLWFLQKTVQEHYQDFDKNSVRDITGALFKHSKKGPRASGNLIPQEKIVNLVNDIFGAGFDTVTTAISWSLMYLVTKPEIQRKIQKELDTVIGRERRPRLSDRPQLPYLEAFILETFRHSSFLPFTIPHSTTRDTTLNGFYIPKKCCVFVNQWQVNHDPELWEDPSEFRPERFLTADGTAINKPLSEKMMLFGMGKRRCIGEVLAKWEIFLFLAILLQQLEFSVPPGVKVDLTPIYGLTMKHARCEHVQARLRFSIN
Chain of 3',5'-cyclic-AMP phosphodiesterase 4B (Homo sapiens) (Q07343 whole entry, looked up): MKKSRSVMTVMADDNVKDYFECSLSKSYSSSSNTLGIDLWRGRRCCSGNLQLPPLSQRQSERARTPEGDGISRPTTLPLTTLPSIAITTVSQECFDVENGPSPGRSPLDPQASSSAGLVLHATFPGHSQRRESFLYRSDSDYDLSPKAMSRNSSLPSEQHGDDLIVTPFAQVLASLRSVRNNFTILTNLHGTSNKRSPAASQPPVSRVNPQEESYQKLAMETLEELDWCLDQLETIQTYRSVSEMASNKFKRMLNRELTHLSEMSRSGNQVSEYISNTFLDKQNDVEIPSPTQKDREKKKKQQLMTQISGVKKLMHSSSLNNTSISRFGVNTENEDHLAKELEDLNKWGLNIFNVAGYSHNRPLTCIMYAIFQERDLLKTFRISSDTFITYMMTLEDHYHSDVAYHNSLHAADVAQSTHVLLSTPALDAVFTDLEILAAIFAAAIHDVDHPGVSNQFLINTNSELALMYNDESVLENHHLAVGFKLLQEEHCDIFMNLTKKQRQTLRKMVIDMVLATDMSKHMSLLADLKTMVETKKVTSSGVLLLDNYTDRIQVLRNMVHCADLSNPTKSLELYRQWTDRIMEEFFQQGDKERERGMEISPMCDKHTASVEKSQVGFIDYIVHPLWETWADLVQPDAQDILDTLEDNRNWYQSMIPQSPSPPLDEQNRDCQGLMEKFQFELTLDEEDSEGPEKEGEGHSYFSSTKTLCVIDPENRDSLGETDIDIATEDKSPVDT

O=S(=O)(O)c1ccc(O)c2ncccc12.O=S(=O)(O)c1ccc(O)c2ncccc12.[Zn]
Potency [1]: > 11.4 µM
activity change, negative = inhibition [2]: 6.49%
Potency [3]: 0.631 µM (active)
activity change, negative = inhibition [4]: -15.3%
activity, negative = inhibition [5]: 7.8%
Potency [6]: > 46 µM
Potency [7]: > 9.22 µM
Potency [8]: inactive
Potency [9]: inactive

Cc1nc2cccc([N+](=O)[O-])c2n1CCCN(C)C
Potency [1]: > 11.4 µM
activity change, negative = inhibition [2]: 11.7%
Potency [3]: inactive
activity change, negative = inhibition [4]: 12.7%
activity, negative = inhibition [5]: 9.88%
Potency [6]: > 46 µM
Potency [7]: > 9.22 µM
Potency [8]: inactive
Potency [9]: inactive

C=C(C)CNCCN
Potency [1]: > 11.4 µM
activity change, negative = inhibition [2]: 0.933%
activity change, negative = inhibition [3]: 2.2% [at 2.29 µM]
activity change, negative = inhibition [4]: 17.5%
activity, negative = inhibition [5]: 8.28%
Potency [6]: > 46 µM
Potency [7]: > 9.22 µM
Potency [8]: inactive
Potency [9]: inactive

O=C(O)[C@H]([C@H]1NCCS1)N1C(=O)c2ccccc2C1=O
Potency [1]: > 11.4 µM
activity change, negative = inhibition [2]: 20.1%
Potency [3]: 5.01 µM (active)
activity change, negative = inhibition [4]: 8.05%
activity, negative = inhibition [5]: 3.15%
Potency [6]: > 46 µM
Potency [7]: > 9.22 µM
Potency [8]: inactive
Potency [9]: inactive

N[C@@H](Cc1nn[nH]n1)C(=O)O
Potency [1]: > 11.4 µM
activity change, negative = inhibition [2]: -0.568%
Potency [3]: inactive
activity change, negative = inhibition [4]: -5.25%
activity, negative = inhibition [5]: 10.9%
Potency [6]: > 46 µM
Potency [7]: > 9.22 µM
Potency [8]: inactive
Potency [9]: inactive

CO[C@@H](NC(N)=O)C(=O)O
Potency [1]: > 11.4 µM
activity change, negative = inhibition [2]: -1%
activity change, negative = inhibition [3]: -6.4% [at 2.29 µM]
activity change, negative = inhibition [4]: 1.38%
activity, negative = inhibition [5]: 8.15%
Potency [6]: > 46 µM
Potency [7]: > 9.22 µM
Potency [8]: inactive
Potency [9]: inactive

O=C(O)[C@@H](Cc1c[nH]c2ccccc12)C(=O)NO
Potency [1]: > 11.4 µM
activity change, negative = inhibition [2]: -4.03%
Potency [3]: inactive
activity change, negative = inhibition [4]: 4.43%
activity, negative = inhibition [5]: 4.19%
Potency [6]: > 46 µM
Potency [7]: > 9.22 µM
Potency [8]: inactive
Potency [9]: inactive

O=C(NNC(=O)c1ccncc1)c1ccncc1
Potency [1]: > 11.4 µM
activity change, negative = inhibition [2]: 4.63%
Potency [3]: inactive
activity change, negative = inhibition [4]: 6.39%
activity, negative = inhibition [5]: 2.81%
Potency [6]: > 46 µM
Potency [7]: > 9.22 µM
Potency [8]: inactive
Potency [9]: inactive

COc1cc(C)cc(OC)c1/C=C\C(=O)O
Potency [1]: > 11.4 µM
activity change, negative = inhibition [2]: 12.4%
Potency [3]: inactive
activity change, negative = inhibition [4]: 8.76%
activity, negative = inhibition [5]: 7.32%
Potency [6]: > 46 µM
Potency [7]: > 9.22 µM
Potency [8]: inactive
Potency [9]: inactive

O=C(O)CCSC1=NCCN1
Potency [1]: > 11.4 µM
activity change, negative = inhibition [2]: 1.39%
Potency [3]: inactive
activity change, negative = inhibition [4]: 4.68%
activity, negative = inhibition [5]: 6.09%
Potency [6]: > 46 µM
Potency [7]: > 9.22 µM
Potency [8]: inactive
Potency [9]: inactive

[O-][N+]1(CC[N+]2([O-])CCCCC2)CCCCC1
Potency [1]: > 11.4 µM
activity change, negative = inhibition [2]: -8.89%
Potency [3]: inactive
activity change, negative = inhibition [4]: 2.18%
activity, negative = inhibition [5]: -8.8%
Potency [6]: > 46 µM
Potency [7]: > 9.22 µM
Potency [8]: inactive
Potency [9]: inactive

CN(CC(=O)O)Cc1c(O)c(Cl)cc(Cl)c1Cl
Potency [1]: > 11.4 µM
activity change, negative = inhibition [2]: -1.4%
activity change, negative = inhibition [3]: -1% [at 2.29 µM]
activity change, negative = inhibition [4]: 11.2%
activity, negative = inhibition [5]: 4.84%
Potency [6]: > 46 µM
Potency [7]: > 9.22 µM
Potency [8]: inactive
Potency [9]: inactive

O=C1CN2CCN(CC2)CC(=O)Nc2ccc(cc2)S(=O)(=O)c2ccc(cc2)NC(=O)CN2CCN(CC2)CC(=O)Nc2ccc(cc2)S(=O)(=O)c2ccc(cc2)N1
Potency [1]: > 11.4 µM
activity change, negative = inhibition [2]: 5.33%
Potency [3]: inactive
activity change, negative = inhibition [4]: 5.58%
activity, negative = inhibition [5]: 12.3%
Potency [6]: > 46 µM
Potency [7]: > 9.22 µM
Potency [8]: inactive
Potency [9]: inactive

Nc1nc(-c2ccc3ccccc3c2)cc(-c2cc(-c3ccc4ccccc4c3)nc(N)n2)n1
Potency [1]: > 11.4 µM
activity change, negative = inhibition [2]: -3.27%
Potency [3]: 0.501 µM (active)
activity change, negative = inhibition [4]: 9.25%
activity, negative = inhibition [5]: 6.54%
Potency [6]: > 46 µM
Potency [7]: > 9.22 µM
Potency [8]: inactive
Potency [9]: inactive

COC(=O)CCCC(=O)O
Potency [1]: > 11.4 µM
activity change, negative = inhibition [2]: 1.55%
activity change, negative = inhibition [3]: -7.3% [at 2.29 µM]
activity change, negative = inhibition [4]: -3.39%
activity, negative = inhibition [5]: -4.13%
Potency [6]: > 46 µM
Potency [7]: > 9.22 µM
Potency [8]: inactive
Potency [9]: inactive
